TbPYK inhibitor = qHTS of Trypanosoma Brucei Inhibitors | TbPYK enzyme, Kinase-Glo Plus ATP luminescence, 45 min | Potency, µM (titrated, usually from 76.8 µM), for the others: top-dose activity, negative = inhibition, hits mostly inhibitors | 0.12% of 410,000 active; note: potency is the fitted concentration of half-maximal effect; % is set by controls: 0 for no effect and ±100 for the full control effect; nearly all actives have a fitted effect of over 50% in size
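Assay buffer: 50 mM TEA pH 7.2, 100 mM KCl, 10 mM MgCl2, 0.05% BSA, 0.01% Tween-20. Pyruvate kinase from T. brucei plus substrate met compound, then ADP (130 uM final). Luminescence was read post 45 min RT.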
FBPA Giardia inh = qHTS Assay for Inhibitors of Fructose-1,6-bisphosphate Aldolase from Giardia Lamblia. A8B2U2. purified Giardia FBPA. Potency, µM (series often up to 59.6 µM), inactives show top-dose activity, negative = inhibition, actives largely listed as inhibitors. 0.71% of 290,000 active; note: potency is the fitted concentration of half-maximal effect; % is set by controls: 0 for no effect and ±100 for the full control effect; nearly all actives have a fitted effect of over 55% in size
Target sequence (A8B2U2 whole entry, looked up): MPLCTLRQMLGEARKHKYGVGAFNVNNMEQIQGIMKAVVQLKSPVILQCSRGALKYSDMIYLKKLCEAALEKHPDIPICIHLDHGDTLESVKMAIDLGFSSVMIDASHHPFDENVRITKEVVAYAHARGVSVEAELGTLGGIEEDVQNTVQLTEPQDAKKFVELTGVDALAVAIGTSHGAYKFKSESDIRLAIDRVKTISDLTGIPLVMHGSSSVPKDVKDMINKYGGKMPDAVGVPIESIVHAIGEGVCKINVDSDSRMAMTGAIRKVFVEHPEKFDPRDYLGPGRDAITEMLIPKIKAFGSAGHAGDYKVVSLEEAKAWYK
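Giardia FBPA (40 nM reagent) was preincubated 10 min at RT with compound (up to 57.5 uM final), then substrate plus GAPDH/TPI/NAD/arsenate coupling system with diaphorase/resazurin was added; resorufin fluorescence (525/598 nm) was read after 20 min.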
Shiga toxin inh = A qHTS for Small Molecule Inhibitors of Shiga Toxin. Vero cells, Shiga toxin protein synthesis inhibition reporter. inhibition, % at 38.7 µM. 9.2% of 290,000 active. AID 2315, 2010; in the data active = inhibition mostly above about 28%, no sharp cut-off; inactive = mostly below about 43%; note: 0% is about no effect
RE007 growth inh = qHTS Assay for Inhibitors of the HIV-1 protein Vpr; Potency, µM (top dose mostly 92.2 µM), for the others: at the top dose activity change, negative = less growth, actives largely listed as inhibitors; AID 651644, 2012; 0.21% of 360,000 active; S. pombe RE007 Vpr strain, BacTiter-Glo ATP luminescence, 24 h; active = well fitted falling curve with a large enough effect; inconclusive = small, poorly fitted or top-dose-only effect; inactive = no such curve, though single readings can be large or run the other way; note: potency is the fitted concentration of half-maximal effect; % is set by controls: 0 for no effect and ±100 for the full control effect; nearly all actives have a fitted effect of over 50% in size
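Fission yeast strain RE007, carrying one chromosomally integrated HIV-1 vpr copy, was seeded at OD 0.01 in PMG+AL medium with 23 nL pinned compound. After 24 h at 30 °C and 99% humidity, viability was read by BacTiter-Glo luminescence.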
CHX counter = Cycloheximide Counterscreen for Small Molecule Inhibitors of Shiga Toxin | cell reporter, cycloheximide protein synthesis inhibition counterscreen | max response, % | 12% of 300,000 active; in the data active = max response mostly above about 13%, no sharp cut-off; inactive = mostly below about 14%; note: read at 38.3 µM for the half of the compounds with a filed dose; 0% is about no effect
LmPK inh = qHTS Assay for Inhibitors of Leishmania Mexicana Pyruvate Kinase (LmPK); 0.37% of 290,000 active; purified LmPK, Kinase-Glo ATP luminescence, 1 h; AID 1721, 2009; Potency, µM (series often up to 57.5 µM), for the others: top-dose activity change, negative = inhibition, usual class: inhibitors; note: potency is the fitted concentration of half-maximal effect; % is set by controls: 0 for no effect and ±100 for the full control effect
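Purified LmPK (0.1 nM) converted ADP (0.1 mM) to ATP with PEP (0.5 mM) in imidazole buffer pH 7.2 with KCl and MgCl2, 1 h at room temperature. ATP was read by Kinase-Glo luminescence; data normalized to uninhibited and no-enzyme controls.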
* marks the source's active call; other numbers are inactive results; ? = inconclusive; / = not tested or not shown; [ ] = dose if it differs, or a comment. Only a selection was taken, and hits are over-represented in it overall. Unless noted, calls come from the whole dose curve; as a rule, active = well fitted curve in the direction sought with a large enough effect; inconclusive = small, poorly fitted or top-dose-only effect, or another doubt; inactive = no such curve, though single readings can be large; an effect the other way counts as inactive or inconclusive.

SMILES	TbPYK inhibitor	FBPA Giardia inh	Shiga toxin inh	RE007 growth inh	CHX counter	LmPK inh
O=C(O)c1cc(/C=C/c2ccc(N3CCOCC3)c([N+](=O)[O-])c2)nc2ccccc12	-5%	-7%	-9	-12%	-4	?
CCn1cc(C(=O)NCc2ccc(Cl)cc2)c(=O)c2cc(S(=O)(=O)N(C)C3CCCCC3)ccc21	1%	/	/	/	/	/
Cc1ccc(S(=O)(=O)/C=C/C#N)cc1	/	?	-18	/	-18	/
OC(CNc1ncnc2sccc12)c1ccccc1 (stereo not given)	-6%	9%	84*	0%	25*	0%
CC(=O)Nc1ccc(SCC(c2ccccc2)N2CCN(CCc3ccccc3)CCC2=O)cc1 (stereo not given)	/	4%	34	/	26	/
O=C(/C=C/c1ccc(F)cc1)N1CCCN(C(=O)/C=C/c2ccc(F)cc2)CC1	5%	2%	1	4%	5	9%
CCOC(=O)C(C)Sc1nnc(-c2c[nH]c3ccccc23)n1C (stereo not given)	-1%	0%	10	-2%	11	-1%
COc1cc(/C=N\NC(=O)c2cccnc2)ccc1OC(=O)c1ccccc1Cl	-7%	-3%	-8	-11%	-1	-1%
CC(Oc1ccccc1Br)C(=O)N1CCc2ccccc21 (stereo not given)	1%	-5%	79*	-2%	51*	4%
COc1ccccc1OCc1cc(-c2ccccc2)no1	1%	-3%	89*	1%	68*	-1%
COc1ccc(S(=O)(=O)N[C@@H](C)C(=O)OCC(=O)Nc2cc3oc4ccccc4c3cc2OC)cc1	-5%	-8%	103*	0%	15*	1%
COCCC1CCCCN1C(=O)c1cccc(OC2CCN(S(C)(=O)=O)CC2)c1 (stereo not given)	3%	/	-9	-2%	-2	-3%
CCN(CC)C(=O)COc1c(-c2ccco2)oc2ccccc2c1=O	1%	-7%	-25	6%	5	5%
CCOC(=O)c1c(C)oc2c1c(C(c1cccnc1)N1CCOCC1)c(O)c1ccccc12 (stereo not given)	2%	?	123*	9%	49*	3%
COc1ccc(-c2cn3c(C)c(C(=O)N4CCCc5ccccc54)sc3n2)cc1	-19%	/	/	13%	/	/
Cc1ccc(C(=O)Nc2ccc3c(c2)ncn3C)cc1	1%	3%	112*	-13%	26*	-8%
CN(C)c1cccc(-c2nnc(SCCCC#N)o2)c1	1%	-16%	91*	7%	49*	-3%
Cc1ccc(-c2cc(C(=O)Nc3ccccc3C)c3ccccc3n2)o1	-19%	-25%	8	-17%	-1	-9%
CCOC(=O)c1csc(NC(=O)c2ccc(OCC)cc2)n1	5%	0%	95*	4%	38*	1%
Cc1ccc(SCC(Cc2ccccc2)N2CCN(CCc3ccccc3)CCC2=O)cc1 (stereo not given)	/	-5%	-10	/	-2	/
Oc1cccc(/C=N/N=C/c2cccc(O)c2O)c1O	-13%	-15%	18	-14%	30*	3%
CC1CCCC(C)N1C(=O)CSc1nc2ccccc2c(=O)[nH]1 (stereo not given)	-8%	2%	17	5%	0	3%
CC(=O)Nc1sc2c(c1C#N)CCC(C)C2 (stereo not given)	0%	6%	38*	-14%	17	0%
O=C(NCc1ccco1)c1cccs1	-1%	-10%	-23	-1%	7	10%
CCOc1cc(C2C(C(=O)OC)=C(C)NC3=C2C(=O)c2ccccc23)cc(Br)c1OCC (stereo not given)	-2%	/	/	/	/	/
SMILES	TbPYK inhibitor	FBPA Giardia inh	Shiga toxin inh	RE007 growth inh	CHX counter	LmPK inh
O=C(N/N=C/c1cccc2ccccc12)c1cccnc1	-7%	-1%	39*	-7%	29*	-1%
CCOC(=O)Cc1csc(NC(=O)c2sc3nc4c(C)cc(C)cc4cc3c2N)n1	2%	-16%	12	-6%	20*	0%
Cc1cc(-c2ccc(S(=O)(=O)N(C)Cc3ccccc3)cc2)on1	3%	1%	-10	3%	-2	0%
COc1cccc(Nc2ncnc3nc[nH]c23)c1	-10%	-20%	50*	1%	16*	-25%
COc1ccccc1C(=O)COC(=O)c1cccs1	6%	/	/	-26%	/	/
Cc1csc2c(N3CCCCC3)ncnc12	-2%	5%	44	-17%	30*	0%
CC(=O)Nc1ccc(Nc2ncnc3c2cnn3C)cc1	-1%	/	/	/	/	/
CC(=O)Nc1ccc(NC(=O)c2cc(-c3ccc(C)c(C)c3O)n[nH]2)cc1	-8%	4%	37	9%	29*	1%
CCOC(=O)c1[nH]c2ccccc2c1NC(=O)c1ccc(Br)cc1	-3%	/	/	/	/	/
N#C/C(=C/c1ccccc1)C(=O)NCc1ccccc1	5%	3%	-2	17%	10	8%
CC(=O)NC(=S)Nc1sc2c(c1C(N)=O)CCC(C)C2 (stereo not given)	-11%	-13%	53*	4%	54*	2%
Cc1ccc(N/C(=C\C(=O)c2ccccc2)C(=O)O)cc1	-17%	-23%	100*	-20%	47*	0%
Cc1ccc(SCC(=O)O/N=C(\N)c2ccc([N+](=O)[O-])cc2)cc1	0%	-5%	-6	-15%	-3	2%
CC(=O)c1sc(NC(=O)C(C)C)nc1C	0%	/	-19	-5%	7	0%
COc1ccc(NC(=O)C2C3CCC(O3)C2C(=O)O)c(OC)c1 (stereo not given)	-2%	-3%	37	-13%	29*	-1%
COc1cc(/C=C/C(=O)c2ccccc2O)cc(OC)c1OC	-4%	-4%	-13	1%	13	-1%
CCCc1c(C(=O)Nc2ccc(F)cc2F)cnn1-c1ccccc1	3%	-6%	12	-6%	17*	2%
N#Cc1c2n(c3c(=S)nc[nH]c13)CCCCC2	?	?	-15	-1%	-1	22µM*
COc1ccc(/C=C2\CCC(C3CCCC3)C2=O)cc1 (stereo not given)	-3%	5%	93*	0%	51*	-3%
CC(=O)c1cccc(NC(=O)c2cc(-c3ccco3)on2)c1	-3%	0%	97*	20%	35*	-5%
C/C(=N\NC(=O)Cc1csc(N2CCOCC2)n1)c1ccccc1	/	7%	10	1%[3.69 µM]	-1	5%
COc1ccc(C)cc1NC(=O)N1CCCc2ccccc21	2%	-5%	75*	-23%	23*	9%
CNc1ncc(C(=O)c2ccc(F)cc2)s1	-1%	4%	67*	-3%	43*	-7%
O=C(Nc1nc2cc3c(cc2s1)OCO3)c1ccco1	-10%	15%	86*	?	49*	16µM*
O=C(O)Cn1nnc(-c2ccc(OCc3cccc(C(F)(F)F)c3)cc2)n1	3%	/	/	/	/	/
CN(C(=O)c1cc2c(=O)oc3ccccc3c2s1)c1ccc(F)cc1	-1%	/	/	/	/	/

Screening data (PubChem)
